The values below come from PubChem BioAssay (Tox21).

The structures appear in SMILES notation. Values joined by “and” are separate entries in the source; they are usually repeats but may differ in a detail not shown here. Equal values may be shown once. Records with an inconclusive call do not appear. Active and inactive are the calls of the source. Unless noted, calls come from the whole dose curve; as a rule, active = well fitted curve in the direction sought with a large enough effect in the repeat runs; inconclusive = weak or mixed curves; inactive = no such curve, though single readings can be large; an effect the other way counts as inactive or inconclusive.

A short description of experiment [1]: qHTS assay to identify small molecule agonists of the RXR signaling pathway - cell viability counter screen (AID 1159529).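 Note: HEK 293T cells carrying an RXR-alpha UAS beta-lactamase reporter; series mostly up to about 77 µM; nearly all actives have a fitted effect of over 50% in size.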 The procedure, abridged:
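RXR-alpha-UAS-bla HEK 293T cells in medium with 2% charcoal-stripped FBS were preincubated 5 hr, then exposed to compounds for 16 hr at 37 C. Viability was read as CellTiter-Glo luminescence after 30 min at room temperature.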
For orientation: Quantitative high-throughput screening tests each substance at several concentrations.

Experiment [2] is described as follows: qHTS assay to identify small molecule antagonists of the retinoic acid receptor (RAR) signaling pathway (AID 1159552; note: nearly all actives have a fitted effect of over 50% in size; note: potency is the fitted concentration of half-maximal effect). The procedure, abridged:
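RARE-luc C3RL4 cells; cpds + 1 uM (final) retinol, 6 hr, 37 C/5% CO2; luciferase reagent, 30 min RT, luminescence readout. Inhibitors of retinol-driven signal scored.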

The nature of experiment [3]: qHTS assay to identify small molecule antagonists of the estrogen related receptor (ERR) signaling pathway from Tox21 library - cell viability counter screen (AID 1224834). Note: nearly all actives have a fitted effect of over 30% in size. Note: potency is the fitted concentration of half-maximal effect. In a few lines:
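Cytotoxicity of test substances is gauged in the same ERR cells used for the antagonist screen, after 17.5 h of compound treatment at 37 C, by CellTiter-Fluor fluorescence measured after 30 min.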

Experiment [4] can be described thus: qHTS assay to identify small molecule agonists of the constitutive androstane receptor (CAR) signaling pathway - cell viability counter screen (AID 1224836). Note: nearly all actives have a fitted effect of over 45% in size. Note: potency is the fitted concentration of half-maximal effect. In a few lines: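 HepG2 cells stably carrying hCAR and a CYP2B6-2.2kb reporter were plated 4 h, then given compounds at 15 concentrations plus PK11195 (final 0.75 uM). After 23 h at 37 C, viability was read by CellTiter-Fluor fluorescence.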

The nature of experiment [5]: qHTS assay to identify small molecule antagonists of the constitutive androstane receptor (CAR) signaling pathway - cell viability counter screen (AID 1224837). Note: nearly all actives have a fitted effect of over 45% in size. Note: potency is the fitted concentration of half-maximal effect. The procedure, abridged: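 Multiplexed cytotoxicity read-out for the CAR antagonist screen: double-stable HepG2-CYP2B6-hCAR cells co-treated with 50 nM CITCO (final) and compound over 15 concentrations, incubated 23 hr, then assessed by CellTiter-Fluor fluorescence.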

Experiment [6] concerns the target Nuclear receptor subfamily 1 group I member 3 (Homo sapiens) (UniProt Q14994). Briefly: qHTS assay to identify small molecule antagonists of the constitutive androstane receptor (CAR) signaling pathway (AID 1224838). Note: nearly all actives have a fitted effect of over 40% in size. Note: potency is the fitted concentration of half-maximal effect. The procedure, abridged: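 Compounds were titrated across 15 concentrations onto HepG2 cells double-stably expressing hCAR and a CYP2B6-2.2kb reporter, together with 50 nM CITCO (final). After 24 h at 37 C, luciferase activity was measured by luminescence.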

Experiment [7] has the same target. Briefly: qHTS assay to identify small molecule agonists of the constitutive androstane receptor (CAR) signaling pathway (AID 1224839). Note: series mostly up to about 92 µM; nearly all actives have a fitted effect of over 15% in size. In a few lines:
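HepG2 cells stably expressing hCAR and a CYP2B6-2.2kb luciferase reporter were treated with compounds at 15 concentrations plus 0.75 uM PK11195 (final) for 24 h at 37 C; luminescence was read after ONE-Glo addition.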

Experiment [8] is described as follows: qHTS assay to identify small molecule antagonists of the estrogen related receptor signaling pathway with the pleiotropic PPARgamma coactivator (PGC) from Tox21 10K library - cell viability counter screen (AID 1224840; active = well fitted cell-killing curve with a large enough effect in the repeat runs, not every such curve was filed as active; note: nearly all actives have a fitted effect of over 40% in size; note: potency is the fitted concentration of half-maximal effect). The procedure, abridged: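 Step one, plate 2,000 PGC/ERR cells per well; step two, incubate 6 h at 37 C/5% CO2; step three, pin-transfer compounds; step four, incubate 17.5 h; step five, add CellTiter-Fluor and read fluorescence after 30 min.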

Experiment [9] addresses Thyrotropin receptor (Homo sapiens) (UniProt P16473). Briefly: qHTS assay to identify small molecule agonists of the thyroid stimulating hormone receptor (TSHR) signaling pathway (AID 1224843; calls by dose curve; note: nearly all actives have a fitted effect of over 45% in size). The procedure, abridged: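 Cell line HEK293 with TSHR; density 800/well. Exposure 30 min RT. Readout HTRF cAMP (cAMP-d2/anti-cAMP-cryptate), 1 h RT before reading.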
In experiment [10] the target is Luciferin 4-monooxygenase (Photinus pyralis) (UniProt P08659). The experiment in a line: qHTS assay to identify small molecule inhibitors of firefly luciferase (AID 1224835). Note: nearly all actives have a fitted effect of over 25% in size. Note: potency is the fitted concentration of half-maximal effect. The procedure, abridged: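 Quantitative HTS format; KM concentrations of both substrates. Purified P. pyralis FLuc activity quantified from luminescence images.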
A short description of experiment [11]: qHTS assay to identify small molecule antagonists of the estrogen related receptor signaling pathway with the pleiotropic PPARgamma coactivator (PGC) from Tox21 10K library (AID 1224841; call rule not given here; note: series mostly up to about 92 µM; actives are mostly falling curves and most rising ones were filed inactive; nearly all actives have a fitted effect of over 50% in size). In a few lines:
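Antagonism in this quantitative HTS is taken from loss of luciferase signal in PGC/ERR cells. Cells (2,000/well) are treated with compounds in DMSO after a 6 h settling period and read by One-Glo luminescence after 18 h.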

A short description of experiment [12]: qHTS assay to identify small molecule agonists of the estrogen related receptor signaling pathway with the pleiotropic PPARgamma coactivator (PGC) from Tox21 10K library (AID 1224842). Note: nearly all actives have a fitted effect of over 15% in size. Note: potency is the fitted concentration of half-maximal effect. In a few lines: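 PGC/ERR reporter cells (NTP line) were seeded 2,000 per well, rested 6 h at 37 C/5% CO2, then pin-dosed with compounds in DMSO for 18 h at 37 C; luciferase read by One-Glo luminescence after 30 min at room temperature.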

A short description of experiment [13]: qHTS assay to identify small molecule agonists of the retinoic acid receptor (RAR) signaling pathway (AID 1159553). In a few lines:
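Agonist activity was scored in C3RL4 cells bearing a retinoic acid response element luciferase construct. Cells were treated with compounds for 6 hr at 37 C, and luciferase signal was measured as luminescence.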

The nature of experiment [14]: qHTS assay to identify small molecule antagonists of the retinoid acid receptor (RAR) signaling pathway - cell viability counter screen (AID 1159551). Note: nearly all actives have a fitted effect of over 35% in size. The procedure, abridged:
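Cytotoxicity counter screen in C3RL4 cells: 6 h compound exposure with 1 uM retinol (final), viability from cellular ATP by luminescence.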

Sequence of Nuclear receptor subfamily 1 group I member 3 (Homo sapiens) (Q14994 whole entry, looked up): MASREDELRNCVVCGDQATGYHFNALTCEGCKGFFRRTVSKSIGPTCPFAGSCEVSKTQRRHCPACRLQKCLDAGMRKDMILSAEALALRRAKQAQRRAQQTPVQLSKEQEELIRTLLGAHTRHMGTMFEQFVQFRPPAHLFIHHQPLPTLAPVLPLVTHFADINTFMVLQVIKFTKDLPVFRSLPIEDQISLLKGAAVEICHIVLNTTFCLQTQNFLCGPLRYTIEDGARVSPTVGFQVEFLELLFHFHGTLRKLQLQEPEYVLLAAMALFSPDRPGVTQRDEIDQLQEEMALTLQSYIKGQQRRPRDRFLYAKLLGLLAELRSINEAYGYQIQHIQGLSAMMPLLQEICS
Sequence of Thyrotropin receptor (Homo sapiens) (P16473 whole entry, looked up): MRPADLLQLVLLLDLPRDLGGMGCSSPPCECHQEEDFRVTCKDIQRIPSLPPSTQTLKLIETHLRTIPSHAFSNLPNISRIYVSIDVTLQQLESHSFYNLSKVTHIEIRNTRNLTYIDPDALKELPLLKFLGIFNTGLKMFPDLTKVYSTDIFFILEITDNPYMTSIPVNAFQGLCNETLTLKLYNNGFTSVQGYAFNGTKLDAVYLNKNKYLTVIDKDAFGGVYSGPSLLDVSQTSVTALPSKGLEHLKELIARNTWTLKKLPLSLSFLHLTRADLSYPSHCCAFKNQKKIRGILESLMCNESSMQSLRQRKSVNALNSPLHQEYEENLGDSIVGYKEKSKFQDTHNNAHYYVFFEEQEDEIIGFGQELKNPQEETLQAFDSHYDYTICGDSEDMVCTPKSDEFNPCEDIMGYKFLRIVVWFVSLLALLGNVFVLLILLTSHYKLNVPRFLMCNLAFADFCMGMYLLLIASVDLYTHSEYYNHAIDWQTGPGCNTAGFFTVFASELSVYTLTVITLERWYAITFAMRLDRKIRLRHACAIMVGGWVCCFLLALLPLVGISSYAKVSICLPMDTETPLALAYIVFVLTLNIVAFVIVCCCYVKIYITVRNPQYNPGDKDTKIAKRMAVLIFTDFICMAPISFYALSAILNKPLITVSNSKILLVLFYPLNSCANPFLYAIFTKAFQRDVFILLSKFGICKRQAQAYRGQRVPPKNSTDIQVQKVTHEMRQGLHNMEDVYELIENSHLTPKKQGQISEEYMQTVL
Sequence of Luciferin 4-monooxygenase (Photinus pyralis) (P08659 whole entry, looked up): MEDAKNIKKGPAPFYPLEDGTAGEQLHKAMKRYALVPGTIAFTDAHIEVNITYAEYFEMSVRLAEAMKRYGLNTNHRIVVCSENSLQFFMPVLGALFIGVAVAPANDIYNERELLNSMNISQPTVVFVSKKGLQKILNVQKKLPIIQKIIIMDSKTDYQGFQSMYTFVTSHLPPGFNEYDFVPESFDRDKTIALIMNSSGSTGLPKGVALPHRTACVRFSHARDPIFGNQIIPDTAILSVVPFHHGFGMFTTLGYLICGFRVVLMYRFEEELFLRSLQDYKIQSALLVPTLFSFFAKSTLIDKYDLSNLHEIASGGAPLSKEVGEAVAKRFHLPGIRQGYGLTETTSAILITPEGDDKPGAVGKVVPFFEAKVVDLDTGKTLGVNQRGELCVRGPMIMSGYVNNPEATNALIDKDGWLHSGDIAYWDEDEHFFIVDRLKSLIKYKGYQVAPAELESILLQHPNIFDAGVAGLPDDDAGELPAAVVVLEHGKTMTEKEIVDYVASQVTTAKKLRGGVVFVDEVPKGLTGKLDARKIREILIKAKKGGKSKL

`C=CC(C)(CCC=C(C)C)OC(=O)c1ccccc1N` (stereo not given): the Potency entry in experiment [1], in experiment [2], in experiment [3], in experiment [4], in experiment [5] and in experiment [6] was “inactive” in each case. For the same molecule, the Potency entry in [7], in experiment [8] and in [9] was “inactive” throughout.

Turning to `C#C[C@]1(O)CC[C@H]2[C@@H]3CCC4=CC(=O)CCC4=C3C=C[C@@]21CC`, the Potency result in [1], in experiment [10], in experiment [4], in [5], in [6] and in experiment [8] was “inactive” throughout. Also, the Potency in experiment [2] was 9.44 µM (active); in experiment [3] it was 21.1 µM (active).

Regarding `O=C(CCl)CCl`, the Potency entry in experiment [1], in experiment [3], in experiment [10], in [4], in [5] and in [8] was “inactive” each time. The Potency result in [9] was “inactive”.

Consider `CC(C)(C#N)C(C)(C)C#N`, for which the Potency result in [1], in experiment [3], in experiment [10], in [4], in [6] and in experiment [8] was “inactive” each time. The Potency result in experiment [11] and in [12] was “inactive” each time.

As for `O=[N+]([O-])/C=C/c1ccccc1`, the Potency in [3] was 19.6 µM (active); in experiment [4], 27.8 µM (active) and 24.3 µM (active); in experiment [5], 30.6 µM (active); in experiment [6] it was 24.7 µM (active) and 24.3 µM (active); in experiment [8], 15.6 µM (active) and 24.3 µM (active); in experiment [12] it was 9.85 µM (active) and 13.7 µM (active). Also, the Potency result in experiment [11] and in [9] was “inactive” in each case.

In the case of `O=P(OCC(Br)CBr)(OCC(Br)CBr)OCC(Br)CBr` (stereo not given), the Potency entry in [1], in [2], in [13], in experiment [10], in experiment [6] and in experiment [7] was “inactive” in each case. Besides, the Potency entry in experiment [8] and in [9] was “inactive” throughout. In experiment [3], the Potency was 49.2 µM (active) and 51.7 µM (active).

As to `Cc1nc(N(C)C)nc(OC(=O)N(C)C)c1C`, the Potency entry in experiment [1], in [2], in experiment [3], in [10], in experiment [4] and in experiment [5] was “inactive” in each case. The Potency result in experiment [8] and in [9] was “inactive” in each case.

With `O=C(O)c1ccc(=O)[nH]c1`, the Potency result in [1], in [3], in [10], in experiment [4], in experiment [6] and in [7] was “inactive” throughout. Also, the Potency result in [8], in [11] and in experiment [12] was “inactive” each time.

`O=C(Cc1ccccc1)OCCc1ccccc1`: the Potency result in [1], in experiment [2], in experiment [3], in [4], in experiment [5] and in experiment [8] was “inactive” in each case. In addition, the Potency result in experiment [11] and in [12] was “inactive” in each case. In addition, in [10], the Potency was 35.6 µM (active).

For `CC(C)(C)c1ccc(CCOc2ncnc3ccccc23)cc1`, the Potency entry in [14], in [2], in experiment [13], in [3], in experiment [10] and in experiment [4] was “inactive” each time. For the same molecule, the Potency result in experiment [5], in [6], in [8] and in [9] was “inactive” each time.
